We go through 38 sequences from PMC5913336, “True equilibrium measurement of transcription factor-DNA binding affinities using automated polarization microscopy”.

One test has as its target T1, Slp1-FL (Drosophila melanogaster, UniProt P32030).
T1 sequence: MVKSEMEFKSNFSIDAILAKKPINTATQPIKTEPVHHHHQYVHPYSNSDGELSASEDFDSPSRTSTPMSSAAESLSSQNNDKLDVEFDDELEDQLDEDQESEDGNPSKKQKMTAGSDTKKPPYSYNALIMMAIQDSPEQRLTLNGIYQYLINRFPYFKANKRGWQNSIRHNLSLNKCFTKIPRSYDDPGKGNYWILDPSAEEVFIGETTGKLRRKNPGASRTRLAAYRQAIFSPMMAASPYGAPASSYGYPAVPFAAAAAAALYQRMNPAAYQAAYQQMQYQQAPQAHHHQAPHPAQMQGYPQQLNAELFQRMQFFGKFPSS
Put plainly: FP; 33 mM phosphate pH 7.0, 90 mM NaCl, 0.01% Tween 20, 0.1 mM DTT, 0.5% agarose; room temperature. The conditions noted are these: tags: N-GST (pGEX-6P-1, kept); dsDNA, one strand shown.
In the case of ACGTGTTTGCACTTA, the binding signal is 23.1 Kd / Kd of best base at the position.
With ACGTGTTTAGACTTA, the binding signal is 19.7 Kd / Kd of best base at the position.
Same read-out and setting: next, ACGTATTTACACTTA: 3.26 Kd / Kd of best base at the position.
The same measure, in the same setting: next, ACGTGTTTACACTTG: 1.73 Kd / Kd of best base at the position.

A further test concerns the target T2, Gt (Drosophila melanogaster, UniProt P39572 369-448).
T2 sequence: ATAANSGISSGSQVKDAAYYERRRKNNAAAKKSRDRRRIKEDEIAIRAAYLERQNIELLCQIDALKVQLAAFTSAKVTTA
The test is described as above. The conditions noted are these: tags: N-GST (pGEX-6P-1, kept); chain copies: 2; dsDNA, one strand shown.
For the sequence ATTACGTAATC, the binding signal was 1.58 Kd / Kd of best base at the position.
Still for that read-out and setting: next, ATTAGGTAACC: 56.6 Kd / Kd of best base at the position.
In the case of ATTACCTAACC, the binding signal was 45.8 Kd / Kd of best base at the position.
On to ATTACGTTACC, for which the binding signal is 518 Kd / Kd of best base at the position.
For the sequence ATTACGTAACG, the binding signal was 3.4 Kd / Kd of best base at the position.
The same measure, in the same setting: next, ATTACGCAACC: 4.03 Kd / Kd of best base at the position; ATTTCGTAACC: 177 Kd / Kd of best base at the position; ACTACGTAACC: 121 Kd / Kd of best base at the position.
Still for that read-out and setting: next, ATTACGTATCC: 549 Kd / Kd of best base at the position.
In the case of GTTACGTAACC, the binding signal was 1.09 Kd / Kd of best base at the position.
On the same count and under the same terms, as for ATTAAGTAACC, the figure is 133 Kd / Kd of best base at the position; as for ATTACGTAAAC, 10.5 Kd / Kd of best base at the position.
Regarding ATCACGTAACC, the binding signal was 40.1 Kd / Kd of best base at the position.
Still for that read-out and setting: next, ATTACGTACCC: 1620 Kd / Kd of best base at the position.
On the same count and under the same terms, as for ATGACGTAACC, the figure is 3.59 Kd / Kd of best base at the position; as for ATTACGTAACT, 4.28 Kd / Kd of best base at the position.
On the same count and under the same terms, next, ATTACTTAACC: 567 Kd / Kd of best base at the position.
One may read the Kd as the free concentration of one partner at which half of the binding sites on the other are occupied at equilibrium, for simple one-to-one binding. Read a high Kd as lower affinity. In turn, ATTACGTAACC returned an equilibrium dissociation constant (Kd) of roughly 900 pM.
For the sequence AGTACGTAACC, the binding signal was 155 Kd / Kd of best base at the position.
Turning to ATTACGTGACC, the binding signal is 18.9 Kd / Kd of best base at the position.
Same read-out and setting: next, CTTACGTAACC: 2.33 Kd / Kd of best base at the position; ATTACGTAGCC: 1020 Kd / Kd of best base at the position; ATTACGTCACC: 5.02 Kd / Kd of best base at the position.
On the same count and under the same terms, next, ATTACGTAACA: 2.19 Kd / Kd of best base at the position.
Turning to ATTACGTAAGC, the binding signal was 3.37 Kd / Kd of best base at the position.
ATTACGGAACC: the binding signal was 460 Kd / Kd of best base at the position.
The same measure, in the same setting: as for TTTACGTAACC, the figure is 6.92 Kd / Kd of best base at the position; as for ATTACGAAACC, 316 Kd / Kd of best base at the position.
The same measure, in the same setting: as for ATTATGTAACC, the figure is 3.81 Kd / Kd of best base at the position.
Still for that read-out and setting: as for ATTCCGTAACC, the figure is 1830 Kd / Kd of best base at the position; as for ATTGCGTAACC, 3.54 Kd / Kd of best base at the position; as for ATAACGTAACC, 174 Kd / Kd of best base at the position.
For ATTACATAACC, the binding signal was 3.03 Kd / Kd of best base at the position.
Still for that read-out and setting: next, AATACGTAACC: 113 Kd / Kd of best base at the position.
